From the supplement of paper PMC10681739 come the findings set out here.

The target of the first experiment is T1, ETS1 (UniProt P14921).
T1 sequence: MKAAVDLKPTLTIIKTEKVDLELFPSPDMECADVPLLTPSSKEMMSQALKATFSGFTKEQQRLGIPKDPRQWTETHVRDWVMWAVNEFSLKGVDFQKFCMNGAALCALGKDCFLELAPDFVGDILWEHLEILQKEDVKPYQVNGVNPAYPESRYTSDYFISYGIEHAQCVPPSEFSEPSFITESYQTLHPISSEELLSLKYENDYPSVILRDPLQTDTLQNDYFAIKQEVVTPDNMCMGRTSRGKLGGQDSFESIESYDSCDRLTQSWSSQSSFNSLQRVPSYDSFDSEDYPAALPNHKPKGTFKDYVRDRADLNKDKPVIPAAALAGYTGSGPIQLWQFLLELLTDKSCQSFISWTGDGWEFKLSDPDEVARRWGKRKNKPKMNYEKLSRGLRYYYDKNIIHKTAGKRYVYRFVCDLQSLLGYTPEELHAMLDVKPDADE
In words: ETS1 binding intensity (PBM fluorescence), ETS1 alone (arbitrary fluorescence units); higher = stronger binding. The note with it: ETS1 concentration 1 nM; RUNX1 concentration 0 nM.
With AAAGGGAAGTTGGCGGGAGTTCAAAACCACCGGGGC, the ETS1 binding intensity was 347.
Same read-out and setting: as for GCAGGACTCCAGGAAGCCCGCGCAGCCGCAAAAAGC, the figure is 597; as for ACAGTTTCCTTGCTGTGATGTCAGCCCCCGCCGCAG, 709; as for TTTAAGGGCGGAAAGGCTTTAGCCGCAAAATGGCTT, 547.
GCAAAGATACATCCTTCTCCCCACAGACTAAGTTTC displayed an ETS1 binding intensity of 490.
The sequence TACTTAGAGGAAATGTGGCCTGTGGTCTTGTCTCAC showed an ETS1 binding intensity of 617.
For GTCCCCCGGAACCGTCTCCTCCCCCGCACGCGCCGC, the ETS1 binding intensity came to 516.
In turn, CACCCAAGGATATGCTTTTTTTTGGCAAGCCACATC gave an ETS1 binding intensity of 430.
TGAGCCCCAGCAAGGGGAAGTGGTTAACCCAGGGTC yielded an ETS1 binding intensity of 709.

The next experiment concerns the target T1, ETS1. Put plainly: TF binding intensity (PBM fluorescence), negative control probe (arbitrary fluorescence units); higher = stronger binding.
Conditions: not given
As to the method:
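gcPBM negative-control 36-bp genomic probes lacking TF binding sites. Each was incubated with recombinant human ETS1 or RUNX1 alone and detected by antibody fluorescence. Values are medians over replicate spots (4 spots for the ETS1-RUNX1 arrays, 3 for the ETS1-ETS1 array). The probes sit in constant array flanks that are not printed.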
In turn, “ATAATGGAAAGCGAAACCGCAGATTAAGCAGGGACT (protein concentration 1 nM)” gave a TF binding intensity of 398.
Still for that read-out and setting: to “CTGCTGGGTGGAGTGTGGACAAGCGGCCTTTGCATC (protein concentration 10 nM)” belongs 150; to “GTTCCAGGCATTGTACTGAGGGGAGGCCCTCCTGTG (protein concentration 10 nM)”, 109.
On to “GCAAAGCGGGCGAGTGGCCTGGAGAGAGGGAGCAGC (protein concentration 10 nM)”, for which the TF binding intensity amounted to 150.
“TTAACCTCTAGAAAAAGTAAATATTCAGCAATAGGA (protein concentration 10 nM)” had a TF binding intensity of 103.
Consider “CAGGTGGATGACTCAGCTGGAGAACAAAGTGGCTTC (protein concentration 10 nM)”, for which the TF binding intensity came out at 122.
The sequence “ACCCTGAGCCCTCTCCCGCTCCCTGGGTCTCAGCCT (protein concentration 10 nM)” returned a TF binding intensity of 98.1.
Consider “TTCATAACGTTATACACCACAATGCTAAAAAAATGA (protein concentration 1 nM)”, for which the TF binding intensity came to 672.
Take “TCAGCAGCTCGTGCTGCTTGAAGTGCTGGGGGCGAG (protein concentration 10 nM)”: the TF binding intensity worked out at 153.
The sequence “TTTCAGAGGGAAAAGAATTTTGCCGTTCGCGTTCGA (protein concentration 10 nM)” gave a TF binding intensity of 113.
On the same count and under the same terms, as for “ACAGGCCCTCCAGGTGTTGAAACCATGCTGGGCTGA (protein concentration 10 nM)”, the figure is 102; as for “AGACTGCATACTTATAAAGTGGAGTATGCAGATAAT (protein concentration 10 nM)”, 119.
On the same count and under the same terms, to “GTTTTGCAACTCTTATTCCAAGTGGACACCCAGAAA (protein concentration 10 nM)” belongs 140; to “TGCCGTGTACTTGATCTTGTCCCACAGAATCACCTG (protein concentration 10 nM)”, 112; to “CAGGCAGCATCTGGGGGTGTGTGGGTTTGGCAAGCT (protein concentration 10 nM)”, 134.
The same measure, in the same setting: to “GAACTAACGAGGTCACTGAGAAATTACAAAGTGTGA (protein concentration 10 nM)” belongs 107.
For “TCCTTTTGCTATACAGACCCCAGAACTCCTGAATGG (protein concentration 10 nM)”, the TF binding intensity is 119.
Take “AATGAATCTGCATGAATAAAAGGGTCAACACAGCAG (protein concentration 10 nM)”: the TF binding intensity is 147.
“AATCCAATGGGGTTTCTGTGTAATTAATAACATCTA (protein concentration 10 nM)” displayed a TF binding intensity of 120.
“GGTAATAGTTACTGCTGTGGTCTGAATGTTTGTGTC (protein concentration 1 nM)” came in with a TF binding intensity of 555.
For the sequence “TGGAAAATAATATTTCAAGACCATAATATGGCTGCT (protein concentration 10 nM)”, the TF binding intensity came out at 100.
For the sequence “GACCACAGGGACCCATGCCAGTCAGATAAAAATAAC (protein concentration 10 nM)”, the TF binding intensity was 141.
Take “CTCGCGGCGCACTCCCAGAGGCTGGGGGGCCGGGGC (protein concentration 10 nM)”: the TF binding intensity was 183.
Sequence “AACGTCTACATTTGCTATTGTAAAACTTTTCAAGGC (protein concentration 10 nM)” registered a TF binding intensity of 125.
The sequence “CTCTGTTACAAAGCTTCACTTCTTAAGAGAGGGCTG (protein concentration 10 nM)” displayed a TF binding intensity of 134.
On to “AGCGGGAGGGAGGCCAGGGAAGGCTGCTGGGGGTCG (protein concentration 10 nM)”, for which the TF binding intensity came to 142.
Sequence “ACGTGTGGGGACCCAAGCTATCCCTAAGAAAGCACT (protein concentration 10 nM)” showed a TF binding intensity of 115.
Regarding “AAACTAATCAGAATTTAACATCATACATAAATGGCA (protein concentration 10 nM)”, the TF binding intensity was 116.
Sequence “AGTTCAAAAAAGCCCAAATGCTATAGGGACAACAAC (protein concentration 10 nM)” yielded a TF binding intensity of 148.
With “GAAGAGCAGGCCTGGCGTCTGCCCGTGCCAGTGTTT (protein concentration 10 nM)”, the TF binding intensity was 102.

In a further experiment the target is T1, ETS1. Put plainly: ETS1 binding intensity (PBM fluorescence) in presence of RUNX1, normalised to ETS1-only experiment (arbitrary fluorescence units); higher = stronger binding. The note with it: ETS1 concentration 1 nM; RUNX1 concentration 25 nM.
On to AAAGGGAAGTTGGCGGGAGTTCAAAACCACCGGGGC, for which the ETS1 binding intensity came out at 494.
Take GCAGGACTCCAGGAAGCCCGCGCAGCCGCAAAAAGC: the ETS1 binding intensity came out at 1350.
Still for that read-out and setting: as for ACAGTTTCCTTGCTGTGATGTCAGCCCCCGCCGCAG, the figure is 682; as for TTTAAGGGCGGAAAGGCTTTAGCCGCAAAATGGCTT, 2380; as for GCAAAGATACATCCTTCTCCCCACAGACTAAGTTTC, 412.
With TACTTAGAGGAAATGTGGCCTGTGGTCTTGTCTCAC, the ETS1 binding intensity amounted to 977.
GTCCCCCGGAACCGTCTCCTCCCCCGCACGCGCCGC: the ETS1 binding intensity came out at 433.
In the case of CACCCAAGGATATGCTTTTTTTTGGCAAGCCACATC, the ETS1 binding intensity was determined as 451.
The same measure, in the same setting: as for TGAGCCCCAGCAAGGGGAAGTGGTTAACCCAGGGTC, the figure is 1960.
